Values joined by “and” are separate entries in the source; they are usually repeats but may differ in a detail not shown here. Equal values may be shown once. The panel holds about 79,000 compounds, 15% with a hit somewhere; the sample as a whole holds those more often. More than one record can exist for a structure, and the calls need not agree. Active and inactive are the calls of the source. No stated cut-off is given here; in the data, active means growth inhibition above about 70%; inactive means the rest.
Legend:
[1] = NCI Yeast Anticancer Drug Screen. Data for the rad50 strain (AID 155);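 further: 0% = growth of vehicle-only cultures of the same strain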; conditions: S. cerevisiae rad50 strain growth inhibition, stronger effect = higher value
Procedure, shortened: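 Inhibition values express reduced yeast growth in compound-treated cultures relative to vehicle-treated controls.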

[2] = NCI Yeast Anticancer Drug Screen. Data for the mec2-1 strain (AID 157); conditions: S. cerevisiae mec2-1 strain, stronger effect = higher value
Procedure, shortened: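 Yeast mec2-1 mutant treated with compound. Readout: growth inhibition vs vehicle controls.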

[3] = NCI Yeast Anticancer Drug Screen. Data for the sgs1 mgt1 strain (AID 161);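 further: 0% = growth of cultures given vehicle only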; conditions: S. cerevisiae sgs1 mgt1 strain, stronger effect = higher value
Procedure, shortened: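 Genetically altered yeast, compound exposure, growth inhibition relative to vehicle.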

[4] = NCI Yeast Anticancer Drug Screen. Data for the cln2 rad14 strain (AID 165);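 further: 0% = growth equal to vehicle treated cultures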; conditions: S. cerevisiae cln2 rad14 strain, stronger effect = higher value
Procedure, shortened: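 cln2 rad14 yeast strain; compound exposure; growth inhibition read vs vehicle controls.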

[5] = NCI Yeast Anticancer Drug Screen. Data for the bub3 strain (AID 167); conditions: S. cerevisiae bub3 mutant strain, stronger effect = higher value
Procedure, shortened: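 Steps: expose the mutant yeast strain to compound; grow alongside vehicle-treated cultures; measure growth; express inhibition against the vehicle cultures.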

[6] = NCI Yeast Anticancer Drug Screen. Data for the mlh1 rad18 strain (AID 175); conditions: S. cerevisiae mlh1 rad18 strain growth inhibition, stronger effect = higher value
Procedure, shortened: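 Yeast w/ defined DNA-repair lesions; compound exposure; growth vs vehicle controls → % inhibition.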

[7] = at 5.0 µM (retest, dose inferred, filed as 0.5)
[8] = at 50.0 µM (retest, dose inferred, filed as 5.0)

Row | SMILES | growth inhibition [1, 7] | growth inhibition [1, 8] | growth inhibition ([1]; at 50.0 µM) | growth inhibition [2, 7] | growth inhibition [2, 8] | growth inhibition ([2]; at 50.0 µM) | growth inhibition [3, 7] | growth inhibition [3, 8] | growth inhibition ([3]; at 50.0 µM) | growth inhibition [4, 7] | growth inhibition [4, 8] | growth inhibition ([4]; at 50.0 µM) | growth inhibition [5, 7] | growth inhibition [5, 8] | growth inhibition ([5]; at 50.0 µM) | growth inhibition [6, 7] | growth inhibition [6, 8] | growth inhibition ([6]; at 50.0 µM)
1 | CSCCC(NS(=O)(=O)Cc1ccccc1)C(=O)NNc1ccccc1 (configuration not stated) | -4% (inactive) and 18% (inactive) | 44% (inactive) and 71% (active) | 72% (active) and 51.2% (inactive) | 0% (inactive) and 2% (inactive) | 30% (inactive) and 34% (inactive) | 30.7% (inactive) and 41.2% (inactive) | -12% (inactive) and 10% (inactive) | 65% (inactive) and 58% (inactive) | 55.9% (inactive) and 63.3% (inactive) | 14% (inactive) and 5% (inactive) | 44% (inactive) and 60% (inactive) | 56.4% (inactive) and 40.1% (inactive) | 2% (inactive) and 16% (inactive) | 42% (inactive) and 93% (active) | 46.6% (inactive) and 73.8% (active) | 33% (inactive) and 18% (inactive) | 79% (active) and 65% (inactive) | 76.9% (active) and 76.8% (active)
2 | COC1/C=C\C=C(/C)C(=O)Nc2cc3nc4ccc(Br)cc4oc-3c(c2=O)CC(C)CC(OC)C(O)C(C)/C=C(\C)C1OC(N)=O (configuration not stated) | 44% (inactive) | 97% (active) | 89.2% (active) | 57% (inactive) | 98% (active) | 90.9% (active) | 96% (active) | 98% (active) | 91.5% (active) | 85% (active) | 92% (active) | 89% (active) | 94% (active) | 97% (active) | 90.7% (active) | 57% (inactive) | 98% (active) | 88.1% (active)
3 | CSc1ccc(N2C(=O)CSC2=S)cc1Cl | 27% (inactive) | 74% (active) | 97.5% (active) | 27% (inactive) | 40% (inactive) | 94.3% (active) | 16% (inactive) | 79% (active) | 95.2% (active) | -1% (inactive) | -4% (inactive) | 29.1% (inactive) | 37% (inactive) | 82% (active) | 92.4% (active) | 31% (inactive) | 94% (active) | 97% (active)
4 | CCCCCCCCCCCC[N+](C)(C)Cc1ccccc1 | 58% (inactive) and 95% (active) | 99% (active) and 98% (active) | 85.7% (active) and 97.7% (active) | 75% (active) and 93% (active) | 100% (active) and 98% (active) | 99.8% (active) and 98.3% (active) | 91% (active) and 99% (active) | 100% (active) and 98% (active) | 98% (active) and 99.4% (active) | 56% (inactive) and 88% (active) | 99% (active) and 97% (active) | 99.4% (active) and 98% (active) | 57% (inactive) and 92% (active) | 100% (active) and 98% (active) | 99.5% (active) and 99.3% (active) | 81% (active) and 96% (active) | 99% (active) and 98% (active) | 99.7% (active) and 98.5% (active)
5 | CC(C)(S)C(N)C(=O)O (configuration not stated) | -14% (inactive) | 4% (inactive) | -12.3% (inactive) and -14.5% (inactive) and 21.1% (inactive) | 1% (inactive) | -8% (inactive) | -9.15% (inactive) and 2.8% (inactive) and -17.5% (inactive) | -2% (inactive) | -9% (inactive) | -9.7% (inactive) and -11.3% (inactive) and 3% (inactive) | 4% (inactive) | -1% (inactive) | -2.5% (inactive) and 45.3% (inactive) and 3.15% (inactive) | -9% (inactive) | -13% (inactive) | -13.6% (inactive) and -0.75% (inactive) and 24.6% (inactive) | -3% (inactive) | -1% (inactive) | 6.8% (inactive) and 9.35% (inactive) and 3.55% (inactive)
6 | Clc1ccc(CNNCc2ccc(Cl)cc2)cc1 | -12% (inactive) | 85% (active) | 7.2% (inactive) and 78.7% (active) | 0% (inactive) | 96% (active) | -3.05% (inactive) and -2.3% (inactive) | -2% (inactive) | 98% (active) | -3% (inactive) and 58.5% (inactive) | -1% (inactive) | 72% (active) | -10.4% (inactive) and 16.6% (inactive) | 46% (inactive) | 96% (active) | -9.95% (inactive) and 72.6% (active) | -2% (inactive) | 94% (active) | 11.7% (inactive) and 67.8% (inactive)
7 | O=C1C=CC(=O)C(C2OC(=O)C(Br)=C2Br)=C1 (configuration not stated) | -14% (inactive) | 18% (inactive) | 6.95% (inactive) | -21% (inactive) | -17% (inactive) | 5.5% (inactive) | -18% (inactive) | -1% (inactive) | -3.45% (inactive) | -10% (inactive) | -10% (inactive) | -17.7% (inactive) | -9% (inactive) | 7% (inactive) | 13.6% (inactive) | -25% (inactive) | 46% (inactive) | 12.4% (inactive)
8 | Cc1ccc(OC(=O)c2ccc(N)cc2O)cc1 | 48% (inactive) | 86% (active) | 45.1% (inactive) | 83% (active) | 90% (active) | 68.2% (inactive) | -3% (inactive) | 93% (active) | 42.5% (inactive) | 39% (inactive) | 97% (active) | 42.2% (inactive) | 24% (inactive) | 90% (active) | 77.7% (active) | 33% (inactive) | 97% (active) | 53.3% (inactive)
9 | O=[N+]([O-])C1=C(c2ccccc2)SC=C(c2ccccc2)S1 | 6% (inactive) and -1% (inactive) | 13% (inactive) and -6% (inactive) | 24% (inactive) and 71.5% (active) | -6% (inactive) and 10% (inactive) | -3% (inactive) and 1% (inactive) | 13.4% (inactive) and 82.9% (active) | 3% (inactive) and 22% (inactive) | -1% (inactive) and -5% (inactive) | 31.6% (inactive) and 84.7% (active) | 18% (inactive) and 1% (inactive) | 64% (inactive) and -4% (inactive) | 54.9% (inactive) and 89.1% (active) | 48% (inactive) and 50% (inactive) | 80% (active) and 28% (inactive) | 12.4% (inactive) and 84.8% (active) | -9% (inactive) and 17% (inactive) | -10% (inactive) and -3% (inactive) | 57.5% (inactive) and 85.9% (active)
10 | COc1ccc(/C=C/C(=O)CCN2CCN(CCC(=O)/C=C/c3ccc(OC)cc3)CC2)cc1 | 16% (inactive) | 99% (active) | 81.7% (active) | -15% (inactive) | 99% (active) | 90.7% (active) | -4% (inactive) | 99% (active) | 90.2% (active) | -20% (inactive) | 99% (active) | 29.9% (inactive) | -59% (inactive) | 99% (active) | 87% (active) | -5% (inactive) | 98% (active) | 91.5% (active)
11 | CN=c1sc2nc(C#N)c(C#N)nc2n1C | -15% (inactive) | 44% (inactive) | 85.3% (active) | -8% (inactive) | 61% (inactive) | 40.1% (inactive) | -23% (inactive) | 35% (inactive) | 75.3% (active) | 2% (inactive) | 23% (inactive) | 63.1% (inactive) | -22% (inactive) | 69% (inactive) | 89.8% (active) | -8% (inactive) | 58% (inactive) | 81.5% (active)
12 | Clc1ccc2c(c1)[nH]c1c2nc2ccccn21 | 21% (inactive) | 95% (active) | 62.9% (inactive) and 83.2% (active) | 19% (inactive) | 98% (active) | -11.3% (inactive) and 67.4% (inactive) | 50% (inactive) | 95% (active) | 19.4% (inactive) and 85.7% (active) | 47% (inactive) | 95% (active) | 25.2% (inactive) and 77.5% (active) | 36% (inactive) | 97% (active) | 15.2% (inactive) and 79.2% (active) | 11% (inactive) | 98% (active) | -14.4% (inactive) and 80.4% (active)
13 | Nc1ncnc(N)c1N=O | -19% (inactive) | 1% (inactive) | 39% (inactive) and 21.6% (inactive) | -13% (inactive) | -3% (inactive) | 32.5% (inactive) and 4.05% (inactive) | 5% (inactive) | 3% (inactive) | 67.5% (inactive) and 35.1% (inactive) | 11% (inactive) | 28% (inactive) | 39.3% (inactive) and 31.2% (inactive) | -2% (inactive) | 54% (inactive) | 62.6% (inactive) and 53.2% (inactive) | -3% (inactive) | 15% (inactive) | 34.5% (inactive) and 26.6% (inactive)
14 | Cc1cc([N+](=O)[O-])c(C)c2c1[nH]c1ccc(O)cc12 | 52% (inactive) | 93% (active) | 87% (active) | 46% (inactive) | 94% (active) | 88.8% (active) | 23% (inactive) | 94% (active) | 88.2% (active) | 50% (inactive) | 96% (active) | 85.5% (active) | 78% (active) | 96% (active) | 88.8% (active) | 73% (active) | 95% (active) | 82.7% (active)

Source: PubChem BioAssay (NCI)
